# Screening results as filed in PubChem.
# MITF inh: MITF inhibition; TRPM1 promoter luciferase, luminescence, 24 h; inhibition, % (no concentration beside the values); 0.28% of 37,000 active; AID 2240; in the data active = inhibition above about 85%; inconclusive = no clear call, values can overlap the other calls; inactive = below about 68%;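 note: human melanocyte line stably carrying TRPM1 promoter luciferase reporter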
# YB-1 expression: YB-1 expression inhibition; U2OS, qRT-PCR YB-1 vs CDIP delta delta Cp, 16 h; hits give high values; zero = DMSO, each unit about twofold; delta delta Cp (YB-1 minus CDIP) (no concentration beside the values); 0.37% of 30,000 active; AID 434959;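 active = delta delta Cp rounded down to an integer at or above 3, about 3 SD of DMSO wells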;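 note: higher means less YB-1 transcript or more CDIP transcript relative to DMSO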
# Hedgehog inh: Sonic Hedgehog pathway inhibition | inhibition, % (no concentration beside the values) | 2.1% of 22,000 active | Shh-LIGHT2 Gli-luciferase reporter, 30 h;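 active = mean inhibition across valid replicates above about 65%, limit read from the data; inconclusive = mean under the limit, yet half or more replicates past it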;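 note: pathway switched on by Shh-conditioned medium diluted 1 in 25 in low serum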
# PD-1 reverse act: reversal of PD-1 mediated T-cell inhibition. primary human CD4 T cells, PD-L1 beads, CellTiter-Glo 96 h. 29,000 tested, under 10 active. AID 2316. activation, % (concentration not given with the values); call rule not given here;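 note: 0% = median vehicle wells and 100% = positive control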
# NOMO-1 viab: STK33 inhibitor candidate reducing NOMO-1 cell viability; NOMO-1 AML viability, CellTiter-Glo luminescence, 72 h; AID 2330; 7.5% of 37,000 active; inhibition, % (test concentration not listed); in the data active = inhibition above about 80%; inconclusive = no clear call, values can overlap the other calls
# Starred values were filed as active, the others as inactive; ? = inconclusive; nt = no result given. In the library only some 7.4% were active in any assay of this set; here they are far more common.
SMILES,MITF inh,YB-1 expression,Hedgehog inh,PD-1 reverse act,NOMO-1 viab
CC(=O)N1CCN(c2ccc(OCC3CO[C@](Cn4ccnc4)(c4ccc(Cl)cc4Cl)O3)cc2)CC1 (some centres undefined),58,0.18,107*,nt,107*
CCCn1c2ccccc2c2nnc(Sc3ccc4nsnc4c3[N+](=O)[O-])nc21,52,nt,nt,nt,105*
CC1CC(=O)C2=C(CCC34OC23C(=O)c2cccc(O)c2C4O)C1 (centres undefined),15,-0.41,-3,-2,100*
C[C@@H]1CN([C@@H](C)CO)C(=O)c2cccc(NC(=O)Nc3ccc4c(c3)OCO4)c2O[C@H]1CN(C)Cc1ccc(C(=O)Nc2ccccc2N)cc1,4,0.072,nt,-2,126*
COc1cc(C(Nc2ccccn2)c2cc(Cl)c3cccnc3c2O)cc(I)c1O (centres undefined),15,nt,nt,nt,25
C=C1C(=O)O[C@@H]2[C@H]3C(=C)[C@@H](O[C@@H]4O[C@H](CO)[C@@H](O)[C@H](O)[C@H]4O)C[C@H]3C(=C)C[C@@H](O)[C@@H]12,5,0.12,27,-1,7
C[C@@H]1CN([C@H](C)CO)C(=O)Cc2cc(NC(=O)Nc3cccc4ccccc34)ccc2O[C@@H]1CN(C)Cc1ccc(Oc2ccccc2)cc1,14,0.033,35,-5,111*
C[C@@H]1CCCCO[C@H](CN(C)Cc2ccc(C(F)(F)F)cc2)[C@@H](C)CN([C@H](C)CO)C(=O)c2cc(NC(=O)C3CCCCC3)ccc2O1,20,-0.5,66*,-5,72
C[C@H]1CN([C@@H](C)CO)C(=O)c2cccc(NC(=O)Nc3cccc4ccccc34)c2O[C@@H]1CN(C)C(=O)Nc1ccc(F)cc1,-4,-0.045,13,-2,23
C[C@@H]1CN([C@H](C)CO)C(=O)Cc2cc(NC(=O)Nc3ccc(F)cc3)ccc2O[C@@H]1CN(C)Cc1ccc(Cl)c(Cl)c1,39,-0.38,14,-10,114*
C/C=C(/C)C(=O)O[C@H]1CC(C)(C)C[C@H]2C3=CCC4[C@@]5(C)CC[C@H](O[C@@H]6O[C@H](C(=O)O)[C@@H](O[C@@H]7O[C@H](CO)[C@H](O)[C@H](O)[C@H]7O[C@@H]7O[C@H](CO)[C@@H](O)[C@H](O)[C@H]7O)[C@H](O)[C@H]6O[C@@H]6O[C@@H](C)[C@H](O)[C@@H](O)[C@H]6O)C(C)(C)C5CC[C@@]4(C)[C@]3(C)C[C@@H](O)[C@@]12CO (some centres undefined),92*,-1.1,99*,-15,119*
N#Cc1cnc(SCC(=O)Nc2ccccc2F)nc1N,-25,nt,nt,nt,-4
C[C@@H]1CN([C@H](C)CO)C(=O)Cc2cc(NC(=O)Nc3ccc(F)cc3)ccc2O[C@@H]1CN(C)Cc1ccc(C(F)(F)F)cc1,8,-0.29,28,-4,?
COc1cc(C)c(C(=O)Oc2cc(C)c(C(=O)Oc3cc(C)c(C(=O)NC(C)C(=O)O)c(O)c3)c(O[C@@H]3O[C@H](CO)[C@@H](O)[C@H](O)[C@H]3O)c2)c(OC)c1 (some centres undefined),6,1.1,-10,-6,62
c1ccc(C(c2ccccc2)N2CCN(CCCc3c[nH]c4ccccc34)CC2)cc1,4,-0.11,-13,-1,116*
CSc1nc(CSc2ccc(Cl)cc2)nc(C2CC2)c1C#N,2,0.26,22,-5,43
CCN(CC)C(=S)NC(=S)c1ccc(C)cc1,-4,-0.26,-6,-7,122*
C[C@@H]1CN([C@H](C)CO)C(=O)Cc2cc(NS(=O)(=O)c3ccc(Cl)cc3)ccc2O[C@@H]1CN(C)Cc1ccc(Oc2ccccc2)cc1,-5,0.58,34,0,82*
Cc1onc(-c2c(F)cccc2Cl)c1C(=O)N1CC(Oc2ccc(Cl)cc2)C1,3,-0.4,14,-1,41
C[C@H]1CN([C@@H](C)CO)C(=O)c2cccc(NC(=O)Nc3ccc(F)cc3)c2O[C@H]1CN(C)Cc1ccc(C(=O)Nc2ccccc2N)cc1,-14,-0.34,nt,-5,127*
C[C@@H]1CC[C@@]2(C)C(C(=O)O)=CCC[C@@H]2[C@@]1(C)CCc1ccoc1,-6,0.39,-9,0,22
C[C@@H]1CN([C@@H](C)CO)C(=O)c2cc(NS(=O)(=O)c3ccccc3)ccc2O[C@@H]1CN(C)Cc1ccc(-c2ccccc2)cc1,40,0.2,nt,nt,115*
C[C@@H]1CN([C@H](C)CO)C(=O)c2cc(NC(=O)Nc3ccc(F)cc3)ccc2O[C@@H]1CN(C)Cc1ccc(C(=O)Nc2ccccc2N)cc1,-7,0.28,nt,-3,107*
C[C@H](CO)N1C[C@H](C)[C@H](CN(C)Cc2ccc(Oc3ccccc3)cc2)Oc2ccc(NC(=O)Nc3ccc(C(F)(F)F)cc3)cc2CC1=O,6,0.36,-46,-4,119*
O=C(CSc1nc(-c2ccc(Cl)cc2)cc(C(F)(F)F)n1)c1ccccc1,-18,nt,nt,0,32
SMILES,MITF inh,YB-1 expression,Hedgehog inh,PD-1 reverse act,NOMO-1 viab
O=C(Nc1ccccc1C(=O)NCCN1CCOCC1)c1cccc([N+](=O)[O-])c1,-12,nt,nt,nt,8
c1ccc2c(Cc3c[nH]c4ccccc34)c[nH]c2c1,25,-0.26,-23,nt,-10
Cc1noc(C)c1NC(=O)N(C)C[C@H]1Oc2ccc(NC(=O)Nc3ccc(C(F)(F)F)cc3)cc2CC(=O)N([C@H](C)CO)C[C@H]1C,-29,0.23,-6,-2,11
C[C@H]1CN([C@@H](C)CO)C(=O)Cc2cc(NS(=O)(=O)c3ccc(Cl)cc3)ccc2O[C@H]1CN(C)C(=O)NC1CCCCC1,-7,-0.14,-4,nt,18
CC1(C)C(=O)C=C[C@@]2(C)C1C=C[C@]1(C)C2CC[C@@]2(C)[C@H](c3ccoc3)OC(=O)C3OC321 (some centres undefined),101*,-0.44,-331,nt,107*
COc1ccc(CN(C)C[C@H]2Oc3ccc(NC(=O)Nc4ccc(OC)cc4)cc3C(=O)N([C@@H](C)CO)C[C@H]2C)cc1,-3,0.11,-7,0,29
COCCOC(=O)N1C(=O)[C@@]2(c3cc(C#CCC(C(=O)OC)C(=O)OC)ccc31)[C@H](C(=O)N1CCc3cc(OC)c(OC)cc3C1)[C@H]1C(=O)O[C@H](c3ccccc3)[C@H](c3ccccc3)N1[C@@H]2c1ccc(O)cc1,nt,-0.73,nt,nt,nt
CCOC(=O)CSc1sc(C(=O)OCC)c2c1S(=O)(=O)N(C)c1ccccc1-2,12,-0.41,-12,0,120*
Cc1ccc(CCC(=O)Nc2ccc(/C=C/c3ccccc3)cc2)o1,14,nt,nt,0,54
C[C@@H]1CN([C@H](C)CO)C(=O)Cc2cc(NC(=O)CCCCCC(=O)Nc3ccccc3N)ccc2O[C@@H]1CN(C)S(=O)(=O)c1ccccc1,-10,-0.13,nt,1,23
C[C@H]1CN([C@@H](C)CO)C(=O)Cc2cc(NC(=O)CCC(F)(F)F)ccc2O[C@@H]1CN(C)S(=O)(=O)c1ccc(F)cc1,7,-0.92,nt,nt,16
O=C(CN1C(=O)/C(=C\c2ccc(F)cc2)N=C1c1ccccc1)c1ccco1,-55,-0.35,-40,-4,24
C[C@@H]1CN([C@H](C)CO)C(=O)Cc2cc(NC(=O)Cc3ccccc3)ccc2O[C@@H]1CN(C)C(=O)Nc1ccc(C(F)(F)F)cc1,5,0.32,-21,-1,-22
COc1ccc(Br)cc1C(Nc1ccccn1)c1cc(Cl)c2cccnc2c1O (centres undefined),51,nt,nt,nt,114*
COc1cc(OC)cc(-c2nc(N)c3c(C)c(-c4ccc(OC)c(OC)c4)sc3n2)c1,23,-0.91,24,-7,115*
CS(=O)(=O)N(CC(=O)NC1CCCCC1)c1cccc(F)c1,-6,nt,nt,nt,1
C[C@H](CO)N1C[C@H](C)[C@H](CN(C)Cc2ccc(Oc3ccccc3)cc2)Oc2ccc(NC(=O)C3CCCCC3)cc2CC1=O,8,-0.46,18,-2,48
